Eight compounds from PubChem BioAssay (EPA / NIEHS) can be followed below.

As a reminder, the AC50 is the concentration giving half of the maximal activity seen.

Results filed as inconclusive are left out. Calls of active or inactive are those of the source. Rule for the calls, unless noted: active = hit-call score of the fitted dose curve at least 0.9, where 1 is the maximum; inconclusive = response in the unintended direction; inactive = score below 0.9.

Read-out in test [1]: UDP glucuronosyltransferase (UGT1A6), UGT1A6 (gene 54578)
Briefly: LTEA_HepaRG_UGT1A6: Life Technologies and Expression Analysis (LTEA) Assay for UDP glucuronosyltransferase (UGT1A6) using HepaRG (AID 2283539; active = hit-call score of the fitted dose curve at least 0.9, where 1 is the maximum; inactive = score below 0.9). Conditions: mRNA level, 48 h; actives raise or lower the signal. In a few lines:
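Endpoint is UGT1A6 transcript induction or loss in a human liver cell line, quantified by TaqMan qRT-PCR 48 h after dosing. Concentrations ran from 100 uM downward in half-log steps in 0.5% DMSO; activity was fitted in both directions versus vehicle.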

Read-out in test [2]: X-box binding protein 1 (XBP1), XBP1 (gene 7494)
Briefly: LTEA_HepaRG_XBP1: Life Technologies and Expression Analysis (LTEA) Assay for X-box binding protein 1 (XBP1) using HepaRG (AID 2283540; active = hit-call score of the fitted dose curve at least 0.9, where 1 is the maximum; inactive = score below 0.9). The settings on record: mRNA level, 48 h; actives raise or lower the signal. An outline of the steps:
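Human HepaRG monolayers receive test chemical for 48 h across an eight-point half-log series starting at 100 uM. XBP1 mRNA gain or loss is scored against DMSO by qRT-PCR.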

Test [3] can be described thus: LTEA_HepaRG_LDH_cytotoxicity: Cytotoxicity Assessment in the Life Technologies and Expression Analysis (LTEA) Assay (AID 2283563).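 For AC50: LDH activity released into spent culture medium as a marker of cell death.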 In a few lines: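 Human HepaRG hepatic cells are treated with test chemicals for 48 h at up to 100 uM in 0.5% DMSO. Cytotoxicity is scored from medium LDH against the vehicle control.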
Test [4] in a line: TOX21_p53_BLA_p2_viability: Viability Assessment in the Tox21 HCT-116 p53 Agonism Beta-lactamase Assay, Phase 2 (AID 2283591).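 Note: actives lower the ATP signal meaning cytotoxicity.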 In a few lines:
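HCT116 p53-bla cells, 4000/well, dosed after 5 h plating (217-fold dilution of DMSO stocks) and incubated 16 h at 37C. Viability taken as cellular ATP by CellTiter-Glo luminescence after 30 min RT; signal loss marks cytotoxicity.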

Test [5] has as its target Cellular tumor antigen p53 (Homo sapiens) (UniProt P04637). As to the kind of experiment: TOX21_p53_BLA_p2_ratio: Tox21 HCT-116 p53 Agonism Beta-lactamase Assay, Ratio, Phase 2 (AID 2283592). In a few lines:
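An inducible beta-lactamase reporter in HCT116 cells signals p53 pathway activation. After 16 h chemical exposure at 37C, cells load CCF4-AM substrate for 2 h at room temperature; activity is the cleaved/uncleaved emission ratio relative to DMSO.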

Test [6] in a line: TOX21_p53_BLA_p3_viability: Viability Assessment in the Tox21 HCT-116 p53 Agonism Beta-lactamase Assay, Phase 3 (AID 2283593).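 Note: cells exposed to compound for 16 h before reading.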 An outline of the steps:
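HCT116 cells, 4000/well, dosed 5 h after plating by pin transfer (217-fold dilution from DMSO stock) and incubated 16 h at 37C, 5% CO2. Viability read as ATP luminescence with CellTiter-Glo after 30 min at room temperature.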

The target of test [7] is Cellular tumor antigen p53 (Homo sapiens) (UniProt P04637). Briefly: TOX21_p53_BLA_p3_ratio: Tox21 HCT-116 p53 Agonism Beta-lactamase Assay, Ratio, Phase 3 (AID 2283596). An outline of the steps:
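HCT116 p53-bla cells (4000/well) given compound in DMSO (217-fold dilution) after 5 h, incubated 16 h at 37C. CCF4-AM substrate 2 h at room temperature; 460/530 nm emission ratio, gain fitted against DMSO.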

A short description of test [8]: TOX21_p53_BLA_p4_viability: Viability Assessment in the Tox21 HCT-116 p53 Agonism Beta-lactamase Assay, Phase 4 (AID 2283597).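 Note: hits lower the luminescence signal meaning cytotoxicity.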 An outline of the steps:
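Compound exposure of HCT116 cells lasts 16 h at 37C, 5% CO2, with DMSO stocks diluted 217-fold. Cellular ATP is then quantified by CellTiter-Glo luminescence after 30 min at room temperature.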

The target of test [9] is Cellular tumor antigen p53 (Homo sapiens) (UniProt P04637). Briefly: TOX21_p53_BLA_p5_ratio: Tox21 HCT-116 p53 Agonism Beta-lactamase Assay, Ratio, Phase 5 (AID 2283599). In a few lines:
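HCT-116 p53-bla cells (4000/well) plated 5 h, dosed with compound (217-fold DMSO dilution) for 16 h at 37 C; CCF4-AM substrate 2 h at room temperature. Activity is the 460/530 nm emission ratio (405 nm excitation), fitted in gain-of-signal direction versus DMSO.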

The nature of test [10]: TOX21_p53_BLA_p5_viability: Viability Assessment in the Tox21 HCT-116 p53 Agonism Beta-lactamase Assay, Phase 5 (AID 2283600). In a few lines: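 Counter-readout for cytotoxicity: ATP-dependent luminescence from CellTiter-Glo, read in the beta-lactamase wells after 30 min at RT, following a 16 h compound exposure at 37C.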
Test [11] addresses Cellular tumor antigen p53 (Homo sapiens) (UniProt P04637). Briefly: TOX21_p53_BLA_p4_ratio: Tox21 HCT-116 p53 Agonism Beta-lactamase Assay, Ratio, Phase 4 (AID 2283601). In a few lines: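 HCT-116 p53 beta-lactamase reporter cells (4000/well) preincubated 5 h, then compound (217-fold dilution of DMSO stock) for 16 h at 37C. CCF4-AM substrate added 2 h at room temperature; 460/530 nm emission ratio fitted upward versus DMSO.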

Test [12] can be described thus: Tanguay_ZF_120hpf_MORT_legacy: (Legacy) Oregon State University Tanguay Lab 120 Hour Post-fertilization zebrafish Assay for Mortality (AID 2283633).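 For AC50: fitted as increase in binary mortality versus DMSO negative control.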 In a few lines:
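Mortality endpoint from a multiplexed whole-embryo zebrafish screen. Dechorionated wild-type embryos received compound at 6 hpf and remained under static exposure at 28C until 120 hpf, with death noted as a present/absent call.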

A short description of test [13]: Tanguay_ZF_120hpf_YSE_legacy: (Legacy) Oregon State University Tanguay Lab 120 Hour Post-fertilization zebrafish Assay for Yolk Sac Edema (AID 2283634). An outline of the steps: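 Readout: presence or absence of yolk sac edema at 120 hpf, fitted upward against DMSO controls. Exposure ran statically from 6 hpf in dechorionated embryos kept at 28C.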
Test [14] in a line: Tanguay_ZF_120hpf_AXIS_legacy: (Legacy) Oregon State University Tanguay Lab 120 Hour Post-fertilization zebrafish Assay for Body Axis Malformation (AID 2283635). An outline of the steps:
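Static 6–120 hpf chemical exposure of dechorionated wild-type 5D zebrafish, one per well at 28C; morphology endpoint scored binary at 120 hpf relative to DMSO control.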

Test [15] can be described thus: Tanguay_ZF_120hpf_EYE_legacy: (Legacy) Oregon State University Tanguay Lab 120 Hour Post-fertilization zebrafish Assay for Eye Malformation (AID 2283636).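 Note: binary presence or absence of eye malformation scored by brightfield in 120 hpf larvae.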 In a few lines: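 Dechorionated Tropical 5D zebrafish embryos, one per well from 6 hpf, static exposure to 120 hpf at 28C, 0.64% DMSO. Eye malformation scored present/absent by brightfield; dead embryos not scored.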

The nature of test [16]: Tanguay_ZF_120hpf_SNOU_legacy: (Legacy) Oregon State University Tanguay Lab 120 Hour Post-fertilization zebrafish Assay for Snout Malformation (AID 2283637). In a few lines:
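Dechorionated tropical 5D wild-type zebrafish embryos exposed statically from 6 to 120 hpf at 28C, one per well, in 0.64% DMSO. Snout malformation scored as present/absent by brightfield at 120 hpf; dead embryos not scored.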

Test [17] is described as follows: Tanguay_ZF_120hpf_JAW_legacy: (Legacy) Oregon State University Tanguay Lab 120 Hour Post-fertilization zebrafish Assay for Jaw Malformation (AID 2283638). An outline of the steps:
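Static waterborne exposure of dechorionated wild-type (Tropical 5D) zebrafish from 6 to 120 hpf at 28C, 0.64% DMSO vehicle; 5uM trimethyltin chloride served as positive control. Jaw morphology recorded as binary at 120 hpf.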

Test [18] in a line: Tanguay_ZF_120hpf_OTIC_legacy: (Legacy) Oregon State University Tanguay Lab 120 Hour Post-fertilization zebrafish Assay for Otic Vesicle Malformation (AID 2283639). In a few lines:
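Tropical 5D wild-type zebrafish embryos were exposed statically in sealed, foil-covered plates at 28C until 120 hpf, with 0.64% (vol/vol) DMSO final. Otic vesicle malformation was scored present/absent by brightfield microscopy, with DMSO as baseline.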

Test [19] can be described thus: Tanguay_ZF_120hpf_PE_legacy: (Legacy) Oregon State University Tanguay Lab 120 Hour Post-fertilization zebrafish Assay for Pericardial Edema (AID 2283640). An outline of the steps: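 Read-out is the presence or absence of pericardial edema at 120 hpf under brightfield, with gain of signal fitted against DMSO controls. Larvae (5D wild-type) were statically exposed at 28C with 0.64% final DMSO.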

Test [20] is described as follows: ATG_XTT_Cytotoxicity: Cytotoxicity Assessment in the Attagene TRANS-FACTORIAL HepG2 Assay (AID 2283584). In a few lines: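 Transfect HepG2 with GAL4-UAS reporter units, dose compound, incubate 24 h, then measure viable cell number by XTT. Fit concentration response against DMSO baseline.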

Chain of Cellular tumor antigen p53 (Homo sapiens) (P04637 whole entry, looked up): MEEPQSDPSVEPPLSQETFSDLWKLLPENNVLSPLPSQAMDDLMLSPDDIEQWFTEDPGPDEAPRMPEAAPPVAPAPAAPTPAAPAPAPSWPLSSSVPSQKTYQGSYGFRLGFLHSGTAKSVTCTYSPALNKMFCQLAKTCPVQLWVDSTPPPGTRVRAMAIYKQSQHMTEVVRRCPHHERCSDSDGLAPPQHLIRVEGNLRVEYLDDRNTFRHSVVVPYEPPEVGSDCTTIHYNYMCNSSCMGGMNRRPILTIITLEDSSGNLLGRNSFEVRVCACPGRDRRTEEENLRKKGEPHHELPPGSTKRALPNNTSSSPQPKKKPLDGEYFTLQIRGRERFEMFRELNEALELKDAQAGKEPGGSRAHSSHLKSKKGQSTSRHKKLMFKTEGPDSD

In the case of `Cc1nn(C)c(Oc2ccccc2)c1C=NOCc1ccc(C(=O)OC(C)(C)C)cc1`, the AC50 in [1] was 1.61 µM (active); in [3] it was 8.6 µM (active); in test [5], 0.0043 µM (active); in test [12], 3.26 µM (active). For the same compound, the compound was classed as inactive in [2], in [4], in test [6], in test [7], in test [8] and in test [9]. In addition, the compound was called inactive in test [10], in test [11], in test [13], in [14], in test [15] and in test [16]. For the same compound, the compound was called inactive in test [17], in [18] and in test [19].
For the compound `CCC(C)OC(=O)N1CCCCC1CCO` (stereo unspecified), the compound was called inactive in test [1], in test [2], in [3], in test [5], in test [6] and in test [8]. For the same compound, the outcome in [10], in [11], in [12], in test [13], in [15] and in test [16] was inactive. Besides, the call in test [17], in test [18] and in [19] was inactive.
Regarding `CCCN(CCC)C(=O)SCC`, the compound was called inactive in test [1], in test [2], in test [3], in test [5], in test [6] and in test [7]. Further, the call in [8], in test [10], in [11], in test [12], in test [13] and in test [14] was inactive. Moreover, the compound was called inactive in test [16], in test [17] and in [19].
Regarding `CCCOC(=O)NCCCN(C)C`, the result in [1], in [2], in test [3], in test [4], in [5] and in test [6] was inactive. For the same compound, the result in test [7], in test [9], in test [10], in test [11], in test [12] and in test [13] was inactive. For the same compound, the result in [14], in test [15], in test [17] and in test [19] was inactive.
Regarding `CCCCOC(=O)[C@@H](C)Oc1ccc(Oc2ccc(C(F)(F)F)cn2)cc1`, the result in test [1], in [2], in test [3], in test [4], in test [6] and in test [7] was inactive. The compound was called inactive in test [10], in [11], in test [12], in [13], in test [14] and in test [15]. Besides, the compound was called inactive in [16], in test [18] and in test [19].
Take `CCOC(=O)C(C)Oc1ccc(Oc2nc3ccc(Cl)cc3o2)cc1` (stereo unspecified): the result in test [1], in test [2], in test [3], in test [4], in test [5] and in [6] was inactive. The outcome in test [9], in test [10], in test [12], in test [13], in test [14] and in test [15] was inactive. Further, the compound was classed as inactive in test [16], in [17], in test [18] and in test [19].
With `COc1nc(C)nc(NC(=O)NS(=O)(=O)c2ccccc2OCCCl)n1`, the outcome in test [20], in test [4], in test [5], in [7], in test [8] and in test [9] was inactive. Further, in [11], the outcome was inactive.
As for `CCCN(CCC)c1c([N+](=O)[O-])cc(C(F)(F)F)c(N)c1[N+](=O)[O-]`, the result in [1], in test [3], in test [12], in test [13], in test [14] and in test [16] was inactive. Also, the result in test [17], in [18] and in [19] was inactive. Further, the AC50 in test [2] was 28.9 µM (active); in [4] it was 23.1 µM (active); in test [5], 37.8 µM (active); in [6] it was 44.7 µM (active); in test [7], 81.1 µM (active); in test [8], 20.7 µM (active). In addition, the AC50 in test [9] was 67.5 µM (active); in test [10] it was 21.4 µM (active); in test [11], 44.2 µM (active).
